Results published in PubChem BioAssay.
For some assays here: Measured potencies and affinities stand elsewhere. Activity calls are given as the source filed them. Unless noted, how the calls were made is not given here.

Experiments:
[1] = antimalarial activity against Dd2 strain (AID 2302;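 active means growth inhibition above 50% at the single 2 µM test dose, taken to imply half-maximal potency below 2 µM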;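 further: 0% = DMSO untreated growth and 100% = chloroquine plus artemisinin killed control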); conditions: P. falciparum Dd2 in RBCs, LDH growth readout, 72 h; at 2 µM; hits give high values
[2] = human hepatoma cell viability loss – ATP luminescence, cytotoxicity control for P. falciparum antimalarial project, primary screen (AID 2303;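 active means inhibition above 50%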;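 further: 0% = DMSO wells and 100% = digitonin-killed cells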); conditions: HepG2 viability, 24-48 h, at 10 µM, hits give high values
[3] = target: L-lactate dehydrogenase (Plasmodium falciparum (isolate CDC / Honduras)) (UniProt Q27743); test: PfLDH activity inhibition – cell lysate, 3D7 strain, counter-screen for P. falciparum growth inhibition project (AID 2304);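 further: 0% = vehicle and 100% = reference inhibitor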; conditions: P. falciparum 3D7 crude extract, LDH APAD/NBT absorbance; at 2 µM; hits give high values
[4] = inhibition of 3D7 malaria parasite growth – strain 3D7 (AID 2306);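 further: 0% = DMSO wells and 100% = chloroquine plus artemisinin control wells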; conditions: P. falciparum 3D7 erythrocytic growth, LDH absorbance, 72 h; at 2 µM; hits give high values
[5] = target: Calcium-dependent protein kinase 1 (Plasmodium falciparum (isolate 3D7)) (UniProt P62344); test: PfCDPK1 kinase inhibitors, biochemical, TCAMS library (AID 1159585; cut-off not given, nearly all actives have IC50 up to about 0.98 µM;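 further: inhibitors leave more ATP so luminescence rises with inhibition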); conditions: recombinant PfCDPK1, Kinase-Glo ATP depletion luminescence
[6] = target: Plasmodium falciparum protein kinase 6 (PK6, PF3D7_1337100) (UniProt Q8IDW1); test: PfPK6 kinase inhibitors, biochemical, TCAMS library (AID 1159586); conditions: recombinant PfPK6, Kinase-Glo ATP depletion luminescence
[7] = target: Protein kinase 7 (PK7), Plasmodium falciparum 3D7 (PF3D7_0213400) (UniProt Q7YTF7); test: inhibition of Plasmodium PK7 catalytic activity – biochemical, TCAMS antimalarial set, Kinase-Glo luminescence (AID 1159587); conditions: recombinant PfPK7, Kinase-Glo ATP depletion luminescence
[8] = target: Calcium-dependent protein kinase 4 (Plasmodium falciparum (isolate 3D7)) (UniProt Q8IBS5); test: PfCDPK4 kinase inhibitors, biochemical, TCAMS library (AID 1159588; cut-off not given, nearly all actives have IC50 up to about 0.91 µM); conditions: recombinant PfCDPK4, Kinase-Glo ATP depletion luminescence
Calcium-dependent protein kinase 4 (Plasmodium falciparum (isolate 3D7)), sequence (Q8IBS5 whole entry, looked up): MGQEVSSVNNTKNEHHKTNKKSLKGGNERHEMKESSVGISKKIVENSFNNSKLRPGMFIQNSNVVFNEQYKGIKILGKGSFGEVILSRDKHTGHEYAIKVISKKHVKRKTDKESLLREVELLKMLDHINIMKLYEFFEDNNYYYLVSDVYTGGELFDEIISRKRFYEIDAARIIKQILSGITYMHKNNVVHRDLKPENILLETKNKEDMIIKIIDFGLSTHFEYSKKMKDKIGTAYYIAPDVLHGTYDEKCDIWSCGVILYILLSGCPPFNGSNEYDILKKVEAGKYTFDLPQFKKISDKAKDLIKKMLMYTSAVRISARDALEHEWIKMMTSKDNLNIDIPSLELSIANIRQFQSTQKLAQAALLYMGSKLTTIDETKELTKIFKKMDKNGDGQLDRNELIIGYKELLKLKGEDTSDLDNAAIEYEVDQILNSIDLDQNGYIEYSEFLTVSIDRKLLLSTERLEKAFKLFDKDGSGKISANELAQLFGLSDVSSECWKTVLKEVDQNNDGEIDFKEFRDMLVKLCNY

L-lactate dehydrogenase (Plasmodium falciparum (isolate CDC / Honduras)), sequence (Q27743 whole entry, looked up): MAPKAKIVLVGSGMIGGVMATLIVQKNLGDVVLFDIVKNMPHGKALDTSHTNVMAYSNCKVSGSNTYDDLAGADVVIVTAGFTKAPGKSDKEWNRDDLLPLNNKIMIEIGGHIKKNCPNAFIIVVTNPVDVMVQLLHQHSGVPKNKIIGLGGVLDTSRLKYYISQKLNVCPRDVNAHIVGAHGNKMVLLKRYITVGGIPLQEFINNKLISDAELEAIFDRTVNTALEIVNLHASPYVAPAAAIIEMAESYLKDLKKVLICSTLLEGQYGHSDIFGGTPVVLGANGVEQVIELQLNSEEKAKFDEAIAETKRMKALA
Protein kinase 7 (PK7), Plasmodium falciparum 3D7 (PF3D7_0213400), sequence (Q7YTF7 1-343): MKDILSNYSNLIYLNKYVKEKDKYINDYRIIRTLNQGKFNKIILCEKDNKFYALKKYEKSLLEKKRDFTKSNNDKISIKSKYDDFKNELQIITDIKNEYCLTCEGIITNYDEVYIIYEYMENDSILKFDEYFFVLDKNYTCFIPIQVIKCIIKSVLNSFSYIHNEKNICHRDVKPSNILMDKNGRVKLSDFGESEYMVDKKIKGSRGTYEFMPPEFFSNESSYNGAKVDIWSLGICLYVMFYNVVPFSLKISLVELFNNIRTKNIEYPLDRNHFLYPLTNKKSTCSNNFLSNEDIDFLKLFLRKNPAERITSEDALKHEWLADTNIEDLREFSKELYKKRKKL
Calcium-dependent protein kinase 1 (Plasmodium falciparum (isolate 3D7)), sequence (P62344 whole entry, looked up): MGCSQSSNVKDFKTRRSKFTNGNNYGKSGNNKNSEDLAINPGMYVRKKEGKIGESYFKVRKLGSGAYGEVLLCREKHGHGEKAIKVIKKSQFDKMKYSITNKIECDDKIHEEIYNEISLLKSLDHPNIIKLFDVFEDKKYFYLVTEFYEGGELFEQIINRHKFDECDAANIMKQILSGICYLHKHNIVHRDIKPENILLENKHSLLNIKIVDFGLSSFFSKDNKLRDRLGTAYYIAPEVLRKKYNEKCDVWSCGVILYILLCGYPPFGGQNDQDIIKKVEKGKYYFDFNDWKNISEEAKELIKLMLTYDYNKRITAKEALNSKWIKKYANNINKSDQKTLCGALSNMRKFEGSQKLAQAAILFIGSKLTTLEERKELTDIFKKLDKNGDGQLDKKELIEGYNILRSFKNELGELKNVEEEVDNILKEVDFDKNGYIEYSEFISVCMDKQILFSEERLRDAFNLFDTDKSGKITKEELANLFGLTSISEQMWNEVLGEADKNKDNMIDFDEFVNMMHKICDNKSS
Plasmodium falciparum protein kinase 6 (PK6, PF3D7_1337100), sequence (Q8IDW1 1-305): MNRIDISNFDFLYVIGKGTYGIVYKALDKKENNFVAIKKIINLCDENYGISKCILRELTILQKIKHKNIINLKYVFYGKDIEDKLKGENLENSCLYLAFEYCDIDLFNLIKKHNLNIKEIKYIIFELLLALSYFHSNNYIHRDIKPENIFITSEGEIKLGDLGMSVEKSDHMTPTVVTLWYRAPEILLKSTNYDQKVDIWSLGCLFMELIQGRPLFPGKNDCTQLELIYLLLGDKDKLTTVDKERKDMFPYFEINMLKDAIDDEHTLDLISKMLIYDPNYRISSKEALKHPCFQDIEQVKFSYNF

SMILES | growth inhibition [1] | inhibition [2] | inhibition [3] | growth inhibition [4] | outcome [5] | outcome [6] | outcome [7] | outcome [8]
COc1cc(Cc2cnc(N)nc2N)cc(OCCCCCC(=O)O)c1OC | 2% (inactive) | -16% (inactive) | -4% (inactive) | 95% (active) | inactive | inactive | inactive | inactive
COc1ccc(-n2nc(C)cc2C(=O)NCc2ccc(-c3c(C)noc3C)cc2)cc1 | 92% (active) | 3% (inactive) | 3% (inactive) | 101% (active) | inactive | inactive | inactive | inactive
N#Cc1ccc(-c2ccc(OCC(O)CN3CCCN(Cc4cccc(O)c4Cl)CC3)cc2)cc1 (stereo not given) | 66% (active) | 3% (inactive) | -6% (inactive) | 98% (active) | inactive | inactive | inactive | inactive
O=C(Cc1cccc(OCCCN(Cc2cccc(C(F)(F)F)c2Cl)CC(c2ccccc2)c2ccccc2)c1)NCc1ccco1 | 84% (active) | 2% (inactive) | -6% (inactive) | 94% (active) | inactive | inactive | inactive | inactive
CC(=O)Nc1nc(C(=O)Nc2ccc(-c3cccc(-c4nc5ccccc5[nH]4)c3)cc2)cs1 | 83% (active) | 68% (active) | -10% (inactive) | 99% (active) | inactive | inactive | inactive | inactive
COc1cccc(C(=O)Nc2ccc(S(=O)(=O)c3cc4c(cc3OC)CCN(C)CC4)cc2)c1 | 3% (inactive) | -11% (inactive) | -1% (inactive) | 86% (active) | inactive | inactive | inactive | inactive
COc1ccc(Cn2cncc2CN(CCC(C)C)C(=O)c2ccc(Cl)nc2Cl)cc1 | 61% (active) | 19% (inactive) | -1% (inactive) | 87% (active) | inactive | inactive | inactive | inactive
Cc1cc(C(F)(F)F)n2nc(C3CCN(Cc4cc(C)c(O)c(C)c4)C3)cc2n1 (stereo not given) | 99% (active) | 34% (inactive) | 0% (inactive) | 98% (active) | inactive | inactive | inactive | inactive
Cc1ccc(C(=O)N2CCc3cc4nccc(N5CCN6CCC[C@H]6C5)c4cc32)cc1 | 13% (inactive) | 5% (inactive) | -5% (inactive) | 95% (active) | inactive | inactive | inactive | inactive
CC(C)c1ccc(OCCCON2C(N)=NC(N)=NC2(C)C)cc1 | 97% (active) | 69% (active) | 0% (inactive) | 93% (active) | inactive | inactive | inactive | inactive
CC(C)Oc1ccccc1-c1csc(C(=O)NCC2CCN(Cc3ccc(C(C)(C)C)cc3)C2)c1 (stereo not given) | 45% (inactive) | 59% (active) | 2% (inactive) | 90% (active) | inactive | inactive | inactive | inactive
CC(=O)Nc1ncc(C(=O)Nc2cccc(-c3ccc(-c4nc5ccc(F)cc5[nH]4)cc3)c2)s1 | 78% (active) | 18% (inactive) | 4% (inactive) | 94% (active) | inactive | inactive | inactive | inactive
COc1ccc(NC(=O)[C@H](Cc2ccccc2)Nc2cc(C)nc(NCc3ccccc3C)n2)cc1 | 71% (active) | 16% (inactive) | 2% (inactive) | 101% (active) | inactive | inactive | inactive | inactive
Cc1cc(N[C@@H](Cc2ccccc2)C(=O)Nc2ccccc2)nc(Nc2ccccc2)n1 | 69% (active) | 8% (inactive) | -1% (inactive) | 101% (active) | inactive | inactive | inactive | inactive
C[C@H](NC(=O)c1c(CN2CCC(N3CCCCC3)CC2)c(-c2ccccc2)nc2cc(O)ccc12)C1CCCCC1 | 72% (active) | 77% (active) | 0% (inactive) | 99% (active) | inactive | inactive | inactive | inactive
Cc1ccc(NC(=O)Nc2ccc(Cl)c(C(F)(F)F)c2)cc1-c1ccc(C(=O)NCCN2CCOCC2)cc1 | 31% (inactive) | 52% (active) | 0% (inactive) | 98% (active) | inactive | inactive | inactive | inactive
COc1ccc(Cn2c(Nc3cccc(C(F)(F)F)c3)nc3cc(C(=O)NCCCN(C)C)ccc32)cc1Cl | 3% (inactive) | 15% (inactive) | -7% (inactive) | 90% (active) | inactive | inactive | inactive | inactive
O=C1OC(c2ccccc2)(c2ccccn2)CN1C1CCN(Cc2cccn2-c2ccc(Cl)cc2)CC1 (stereo not given) | 98% (active) | 21% (inactive) | -5% (inactive) | 99% (active) | inactive | inactive | inactive | inactive
COc1ccc(NCc2cccc(-c3cccc(CNCCc4ccccc4)c3)c2)cc1 | 14% (inactive) | 41% (inactive) | 0% (inactive) | 96% (active) | inactive | inactive | inactive | inactive
COC(=O)[C@@H](NC(=O)[C@H](CC(C)C)Nc1ccc(C#N)c2ccccc12)c1ccc(O)cc1 | 87% (active) | 4% (inactive) | 0% (inactive) | 98% (active) | inactive | inactive | inactive | inactive

SMILES | growth inhibition [1] | inhibition [2] | inhibition [3] | growth inhibition [4] | outcome [5] | outcome [6] | outcome [7] | outcome [8]
O=S(=O)(/C=C/c1ccccc1)N(Cc1ccc(-c2ccc(CNCCOc3ccccc3)cc2)cc1)CC1CCCCN1 (stereo not given) | 95% (active) | 99% (active) | 4% (inactive) | 99% (active) | inactive | inactive | inactive | inactive
CN1CCCN(Cc2cccc(-c3cccc(NC(=O)c4cccc(Cl)c4)c3)c2)CC1 | 20% (inactive) | 17% (inactive) | -4% (inactive) | 96% (active) | inactive | inactive | inactive | inactive
COc1cc(NC(=O)N2CCc3ccc(OCCN4CCCCC4)cc32)cc(C(F)(F)F)c1 | 93% (active) | 9% (inactive) | 6% (inactive) | 101% (active) | inactive | inactive | inactive | inactive
COc1ccc2ncc(F)c(CCN3C[C@H](CNCc4cc(F)c5c(c4)NC(=O)CO5)[C@H](O)C3)c2n1 | 23% (inactive) | 3% (inactive) | -7% (inactive) | 94% (active) | inactive | inactive | inactive | inactive
Cc1cc(C2CCN(CCCCNC(=O)c3ccc(-c4ccc(C(F)(F)F)cc4)cc3)CC2)c(C)cc1OCCOC1CCCCO1 (stereo not given) | 5% (inactive) | 30% (inactive) | -7% (inactive) | 95% (active) | inactive | inactive | inactive | inactive
O=C(Nc1ccc(C(=O)N2CCN(CCN3CCN(c4cccc(C(F)(F)F)c4)CC3)CC2)cc1)c1ccc(OC(F)(F)F)cc1 | 25% (inactive) | 38% (inactive) | 7% (inactive) | 95% (active) | inactive | inactive | inactive | inactive
O=C(CN1CCN(S(=O)(=O)C=Cc2ccccc2)CC1)Nc1cc(C(F)(F)F)ccc1Cl | 63% (active) | 23% (inactive) | 5% (inactive) | 96% (active) | inactive | inactive | inactive | inactive
CN1CCCN(Cc2cccc(-c3ccc(NC(=O)c4cccc(Cl)c4)cc3)c2)CC1 | 10% (inactive) | 34% (inactive) | -3% (inactive) | 90% (active) | inactive | inactive | inactive | inactive
O=c1cc(NCCCNCc2scc(I)c2I)[nH]c2ccccc12 | 73% (active) | -16% (inactive) | -1% (inactive) | 100% (active) | inactive | inactive | inactive | inactive
COc1ccc(NC(=O)Nc2ccc(-c3ccncc3)c(Cl)c2)cc1N1CCN(C)CC1 | 62% (active) | 19% (inactive) | 3% (inactive) | 98% (active) | inactive | inactive | inactive | inactive
Cc1ncc(CN2CCC(C(=O)Nc3ccc(-c4nc5ccccc5o4)cc3)CC2)s1 | 92% (active) | -14% (inactive) | 1% (inactive) | 82% (active) | inactive | inactive | inactive | inactive
COC(=O)CCn1c(C2CCN(CC3CCC(NC(=O)/C=C/c4ccc(Cl)c(Cl)c4)CC3)CC2)nc2ccccc21 (stereo not given) | 10% (inactive) | 14% (inactive) | -2% (inactive) | 94% (active) | inactive | inactive | inactive | inactive
O=C(/C=C/c1ccc(Cl)c(Cl)c1)NC1CCC(CN2CCC(c3nc4ccccc4s3)CC2)CC1 (stereo not given) | 32% (inactive) | 50% (active) | -4% (inactive) | 87% (active) | inactive | inactive | inactive | inactive
NCCNc1ccnc2cc(Cl)ccc12 | 54% (active) | 9% (inactive) | 4% (inactive) | 101% (active) | inactive | inactive | inactive | inactive
CC1CN(Cc2cccc(-c3ccc(-c4nc5ccccc5[nH]4)cc3)c2)CC(C)O1 (stereo not given) | 88% (active) | 37% (inactive) | -6% (inactive) | 90% (active) | inactive | inactive | inactive | inactive
Cn1cncc1CCCN(Cc1ccc(-c2ccc(C(F)(F)F)cc2)cc1)C(=O)Cn1c(CCc2cccc(F)c2F)cc(=O)c2cccnc21 | 59% (active) | 17% (inactive) | -2% (inactive) | 85% (active) | inactive | inactive | inactive | inactive
O=C(Nc1cc(Cl)cc(Cl)c1)c1cc(Cl)c(=O)n(Cc2ccc(Cl)cc2)c1 | 57% (active) | 7% (inactive) | 7% (inactive) | 89% (active) | inactive | inactive | inactive | inactive
Nc1nc(N)c2c(ccc3nn(C4CCCC4)cc32)n1 | 3% (inactive) | 44% (inactive) | -1% (inactive) | 97% (active) | inactive | inactive | inactive | inactive
N#Cc1ccc(-c2ccc(C(=O)NCCCCN3CCC(n4cnc5ccccc54)CC3)cc2)cc1 | 2% (inactive) | 15% (inactive) | -3% (inactive) | 94% (active) | inactive | inactive | inactive | inactive
COc1ccc(-c2nonc2NC(=O)c2cccc(Cl)c2)cc1OC | 63% (active) | 41% (inactive) | 4% (inactive) | 98% (active) | inactive | inactive | inactive | inactive
